# Experimental data published in PubChem BioAssay AID1159580 (chemical genetic matrix, 2015).
# Where “and” joins values, the source holds several entries; their conditions need not be identical. Identical values can stand only once. Out of some 5,500 compounds screened, about 2,000 (36%) were called active. Inconclusive results (about 18%) are left out. No stated cut-off is given here; in the data, active means normalized growth mostly below about 0.91 (no sharp cut-off); inconclusive means no clear call, values can overlap the other calls; inactive means mostly above about 0.92. Some of the results follow. A structure can be active in one record and inactive in another.
# Experiment: chemical genetic growth profiling, strain panel (AID 1159580);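 further: tested at 20 µM; growth read once vehicle control cultures reached saturation at 30 °C; 1 = growth at the plate median or of vehicle wells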
# Conditions: S. cerevisiae deletion strains, growth OD
smiles,measurement,setting,value
COc1ccc(-c2coc3cc(OC)ccc3c2=O)cc1,normalized growth,"locus YAL013W, strain DEP1, stronger effect = lower value",0.933 (inactive)
same,normalized growth,"locus YBR021W, strain FUR4, stronger effect = lower value",1.02 (inactive)
same,normalized growth,"locus YBR229C, strain ROT2, stronger effect = lower value",0.908 (active)
same,normalized growth,"locus YCL029C, strain bik1, stronger effect = lower value",0.929 (inactive)
same,normalized growth,"locus YDL035C, strain GPR1, stronger effect = lower value",0.905 (inactive)
same,normalized growth,"locus YDL074C, strain BRE1, stronger effect = lower value",0.839 (inactive)
same,normalized growth,"locus YDL101C, strain DUN1, stronger effect = lower value",0.891 (active)
same,normalized growth,"locus YDL185W, strain tfp1, stronger effect = lower value",0.896 (active)
same,normalized growth,"locus YDL192W, strain arf1, stronger effect = lower value",0.898 (active)
same,normalized growth,"locus YDR101C, strain arx1, stronger effect = lower value",0.92 (inactive)
same,normalized growth,"locus YDR150W, strain NUM1, stronger effect = lower value",0.94 (inactive)
same,normalized growth,"locus YDR162C, strain NBP2, stronger effect = lower value",0.607 (active)
same,normalized growth,"locus YDR318W, strain mcm21, stronger effect = lower value",0.912 (active)
same,normalized growth,"locus YDR388W, stronger effect = lower value",0.92 (active)
same,normalized growth,"locus YDR502C, strain sam2, stronger effect = lower value",0.907 (active)
same,normalized growth,"locus YEL061C, strain CIN8, stronger effect = lower value",0.917 (active)
same,normalized growth,"locus YER110C, stronger effect = lower value",0.907 (inactive)
same,normalized growth,"locus YER155C, strain BEM2, stronger effect = lower value",1.01 (inactive)
same,normalized growth,"locus YER167W, strain BCK2, stronger effect = lower value",0.906 (inactive)
same,normalized growth,"locus YGL078C, strain dbp3, stronger effect = lower value",0.936 (inactive)
same,normalized growth,"locus YGL086W, strain mad1, stronger effect = lower value",0.906 (active)
same,normalized growth,"locus YGL248W, strain PDE1, stronger effect = lower value",0.876 (active)
same,normalized growth,"locus YGR078C, strain PAC10, stronger effect = lower value",0.811 (active)
same,normalized growth,"locus YGR135W, strain pre9, stronger effect = lower value",0.89 (active)
same,normalized growth,"locus YGR252W, strain gcn5, stronger effect = lower value",0.851 (inactive)
same,normalized growth,"locus YHR030C, strain SLT2, stronger effect = lower value",0.973 (inactive) and 0.882 (active)
same,normalized growth,"locus YHR079C, strain IRE1 (second series), stronger effect = lower value",0.922 (active)
same,normalized growth,"locus YHR079C, strain IRE1, stronger effect = lower value",0.976 (inactive)
same,normalized growth,"locus YHR094C, strain hxt1, stronger effect = lower value",0.949 (inactive)
same,normalized growth,"locus YHR129C, strain ARP1, stronger effect = lower value",0.915 (active)
same,normalized growth,"locus YHR200W, strain rpn10, stronger effect = lower value",0.906 (active)
same,normalized growth,"locus YIL066C, strain RNR3, stronger effect = lower value",0.807 (active)
same,normalized growth,"locus YIL073C, strain SPO22, stronger effect = lower value",0.783 (inactive)
same,normalized growth,"locus YIL125W, strain kgd1, stronger effect = lower value",0.941 (inactive)
same,normalized growth,"locus YIR030C, strain dcg1, stronger effect = lower value",0.931 (inactive)
same,normalized growth,"locus YJL095W, strain BCK1, stronger effect = lower value",0.983 (inactive) and 0.669 (active)
same,normalized growth,"locus YJL134W, strain LCB3, stronger effect = lower value",0.941 (inactive)
same,normalized growth,"locus YJL168C, strain set2, stronger effect = lower value",0.936 (inactive)
same,normalized growth,"locus YJL187C, strain SWE1 (second series), stronger effect = lower value",0.891 (inactive)
same,normalized growth,"locus YJR043C, strain POL32, stronger effect = lower value",0.885 (inactive)
same,normalized growth,"locus YJR066W, strain TOR1, stronger effect = lower value",0.9 (inactive)
same,normalized growth,"locus YJR075W, strain HOC1, stronger effect = lower value",0.913 (inactive)
same,normalized growth,"locus YKL009W, strain mrt4, stronger effect = lower value",0.92 (inactive)
same,normalized growth,"locus YKL068W, stronger effect = lower value",0.93 (active)
same,normalized growth,"locus YKL085W, strain MDH1 (second series), stronger effect = lower value",0.928 (active)
same,normalized growth,"locus YKL085W, strain MDH1, stronger effect = lower value",0.928 (active)
same,normalized growth,"locus YKL190W, strain CNB1, stronger effect = lower value",0.933 (inactive)
same,normalized growth,"locus YKR001C, strain vps1, stronger effect = lower value",0.644 (active)
same,normalized growth,"locus YLR039C, strain RIC1, stronger effect = lower value",0.48 (active)
same,normalized growth,"locus YLR058C, strain SHM2, stronger effect = lower value",0.906 (inactive)
same,normalized growth,"locus YLR102C, strain apc9, stronger effect = lower value",0.941 (inactive)
same,normalized growth,"locus YLR113W, strain HOG1, stronger effect = lower value",0.984 (inactive)
same,normalized growth,"locus YLR262C, strain YPT6, stronger effect = lower value",0.468 (active)
same,normalized growth,"locus YLR268W, strain sec22, stronger effect = lower value",0.919 (inactive)
same,normalized growth,"locus YLR330W, strain CHS5, stronger effect = lower value",0.874 (active)
same,normalized growth,"locus YLR342W, strain FKS1 (second series), stronger effect = lower value",0.763 (active)
same,normalized growth,"locus YLR371W, strain rom2, stronger effect = lower value",0.933 (inactive)
same,normalized growth,"locus YLR418C, strain cdc73, stronger effect = lower value",0.736 (active)
same,normalized growth,"locus YML016C, strain PPZ1, stronger effect = lower value",0.922 (inactive)
same,normalized growth,"locus YML032C, strain rad52, stronger effect = lower value",0.942 (inactive)
same,normalized growth,"locus YML124C, strain tub3, stronger effect = lower value",0.925 (active)
same,normalized growth,"locus YMR078C, strain ctf18, stronger effect = lower value",0.929 (inactive)
same,normalized growth,"locus YMR223W, strain ubp8, stronger effect = lower value",0.911 (inactive)
same,normalized growth,"locus YMR263W, strain SAP30, stronger effect = lower value",0.898 (inactive)
same,normalized growth,"locus YMR307W, strain GAS1, stronger effect = lower value",0.658 (inactive)
same,normalized growth,"locus YNL067W, strain RPL9B, stronger effect = lower value",0.886 (inactive)
same,normalized growth,"locus YNL183C, strain NPR1, stronger effect = lower value",0.921 (inactive)
same,normalized growth,"locus YNL233W, strain BNI4, stronger effect = lower value",0.888 (inactive)
same,normalized growth,"locus YNL250W, strain rad50, stronger effect = lower value",0.943 (inactive)
same,normalized growth,"locus YNL271C, strain bni1, stronger effect = lower value",0.918 (active)
same,normalized growth,"locus YNL298W, strain CLA4, stronger effect = lower value",0.906 (active)
same,normalized growth,"locus YNL307C, strain MCK1, stronger effect = lower value",0.543 (active)
same,normalized growth,"locus YNL322C, strain KRE1, stronger effect = lower value",0.936 (inactive)
same,normalized growth,"locus YNR052C, strain pop2, stronger effect = lower value",0.928 (inactive)
same,normalized growth,"locus YOL006C, strain TOP1, stronger effect = lower value",0.589 (inactive)
same,normalized growth,"locus YOL012C, strain htz1",0.966 (inactive)
same,normalized growth,"locus YOL147C, strain pex11, stronger effect = lower value",0.922 (active)
same,normalized growth,"locus YOR061W, strain CKA2, stronger effect = lower value",0.899 (inactive)
same,normalized growth,"locus YOR069W, strain VPS5, stronger effect = lower value",0.937 (inactive)
same,normalized growth,"locus YOR136W, strain idh2, stronger effect = lower value",0.971 (inactive)
same,normalized growth,"locus YOR144C, strain elg1, stronger effect = lower value",0.937 (inactive)
same,normalized growth,"locus YOR184W, strain ser1, stronger effect = lower value",0.783 (active)
same,normalized growth,"locus YOR231W, strain MKK1, stronger effect = lower value",0.982 (inactive)
same,normalized growth,"locus YOR316C, strain cot1, stronger effect = lower value",0.928 (inactive)
same,normalized growth,"locus YPL055C, strain LGE1, stronger effect = lower value",0.836 (inactive)
same,normalized growth,"locus YPL256C, strain CLN2, stronger effect = lower value",0.968 (inactive)
same,normalized growth,"locus YPR119W, strain clb2, stronger effect = lower value",0.947 (inactive)
same,normalized growth,"locus YPR141C, strain kar3, stronger effect = lower value",0.921 (inactive)
same,normalized growth,"locus YPR163C, strain tif3, stronger effect = lower value",0.772 (active)
same,normalized growth,"locus YPR167C, strain met16, stronger effect = lower value",0.943 (inactive)
same,normalized growth,"strain wtn01, stronger effect = lower value",0.91 (inactive)
